Reference: PubChem BioAssay AID504848 (National Center for Advancing Translational Sciences (NCATS), 2011)
Several values for one entry are separate records, joined by “and”; a condition that tells them apart may be missing. Identical values can stand only once. Screen size: about 2,300 compounds; about 1,400 (61%) were called active. Roughly 29% stayed inconclusive and do not appear here. The call rests on the fitted dose curve; in most records, active means well fitted inhibition curve with a large enough effect; inconclusive means small, poorly fitted or top-dose-only effect, or effect the other way; inactive means no such curve, though single readings can be large or run the other way. The set was probably picked from earlier hits. This is one part of the list.

Assay: Confirmation screen for delayed death inhibitors of the malarial parasite plastid, 96 hour incubation; further: nearly all actives have a fitted effect of over 60% in size
Settings: P. falciparum luciferase growth in erythrocytes; series mostly up to 28.7 µM; activity change, negative = inhibition: at the top concentration
From the text: The goal of this screen is to discover new antimalarial compounds that act by inhibiting the development of the apicoplast in the malarial parasite Plasmodium falciparum. The biochemical processes that make this organelle essential for erythrocytic stage parasites are not well understood. However, antibiotics, such as azithromycin and tetracycline, which target the apicoplast translational machinery, have a potent antimalarial effect. […] We have developed a cell-based assay that measures parasite growth based on the expression of an integrated copy of a firefly luciferase reporter. To detect small molecules that cause this "delayed death phenotype, erythrocytes infected with the luciferase-expressing parasites were incubated with compounds for either one or two generations, corresponding to 48 and 96 hours, respectively. Compounds that inhibit parasite growth in the second generation, but not the first, should be enriched in antimalarials that target the apicoplast. Growth inhibition is detected by a decrease in luciferase activity. MLPCN Grant: R21 NS059500 Assay Provider: David Fidock and Eric Ekland, Columbia University Keywords: NIH Roadmap, MLPCN, MLI, MLSMR, qHTS, NCGC, qHTS, malaria, luciferase, viability
Four microliters of culture medium (RPMI 1640 with 0.5% w/v Albumax (GIBCO), 24 mM sodium bicarbonate and 10 ug/mL gentamycin) were dispensed by a Multi-drop Combi into white solid 1536-well plates (Grenier) and 23 nL compound was added by a pin tool. Four microliters of infected erythrocytes (2% hematocrit, 0.1% parasitemia final concentration) in culture medium were dispensed and the plates incubated for 96 hours at 37 C in 5% CO2. Two microliters of luciferase detection reagent was added and luminescence was detected by a ViewLux (PerkinElmer) reader
On the % scale 0 is the no-effect control and ±100 the full control effect; potency means the concentration at half of the fitted maximal effect.

SMILES	Potency	activity change, negative = inhibition
Cc1ccc(N2C(=O)NC(=O)/C(=C\C=C\c3ccco3)C2=O)cc1	–	-0.857% (inactive)
CCC(C(=O)N1CCC2(CC1)OCCO2)n1c2ccccc2c2nc(=O)cc(C)n21 (centres undefined)	11.2 µM (active)	–
O=[N+]([O-])c1cccc2c([As](=O)(O)O)cccc12	1.12 µM (active)	–
O=C1NC(=O)N(c2ccccc2)C(=O)/C1=C/C=C/c1ccco1	–	-22.6% (inactive)
C[C@@H]1O[C@@H](O[C@H]2C[C@@H](O)[C@]3(CO)[C@@H]4C(CC[C@]3(O)C2)[C@@]2(O)CC[C@H](C3COC(=O)C3)[C@@]2(C)C[C@H]4O)[C@H](O)[C@H](O)[C@H]1O (some centres undefined)	–	-24% (inactive)
CC(=O)N1CC(=O)Nc2ccc(Cl)cc2C1c1ccccc1 (centres undefined)	–	-21.6% (inactive)
CC[C@H]1CN2CCc3cc(OC)c(OC)cc3[C@H]2C[C@@H]1C[C@@H]1NCCc2cc(OC)c(OC)cc21	0.501 µM (active)	–
C[C@@H]1CC[C@H]2[C@@H](C)C(=O)O[C@@H]3O[C@@]4(C)CC[C@@H]1[C@]32OO4	0.0398 µM (active)	–
O=C1/C(=C/c2ccccc2)C[C@@]2(O)[C@H]3Cc4ccc(O)c5c4[C@@]2(CCN3CC2CC2)C1O5 (some centres undefined)	5.01 µM (active)	–
CN1CCc2cc3c(c4c2C1Cc1ccccc1-4)OCO3 (centres undefined)	0.562 µM (active)	–
O=C(NC1CC2CCCC(C1)N2)c1ccccc1 (centres undefined)	5.01 µM (active)	–
Cn1c(=O)oc2cc(NC(=O)CCl)ccc21	0.794 µM (active)	–
C[n+]1c(-c2ccccc2)cc(-c2ccc(Cl)cc2)cc1-c1ccccc1	0.891 µM (active)	–
CN1C2CCC1/C(=C/c1ccccn1)C(=O)/C2=C\c1ccccn1	0.158 µM (active)	–
C[C@@H]1CC[C@H]2[C@@H](C)C(=O)O[C@@H]3OC4(C)CC[C@@H]1C32OO4 (some centres undefined)	0.0398 µM (active)	–
Oc1ccc(-[n+]2c(-c3ccccc3)cc(-c3ccccc3)cc2-c2ccccc2)cc1	0.0794 µM (active)	–
CC(C)(C)C(=O)C(Oc1ccc(Cl)cc1)n1ccnc1 (centres undefined)	14.1 µM (active)	–
O=c1oc2ccccc2c(O)c1[C@H]1c2ccc(O)cc2Oc2c1c(=O)oc1ccccc21	–	18% (inactive)
CC(C)c1ccc(N2C(=O)NC(=O)/C(=C\C=C\c3ccco3)C2=O)cc1	–	-9.71% (inactive)
COc1ccc(-n2c(C)cc(C(=O)C[N+]34CCN(CC3)CC4)c2C)cc1	12.6 µM (active)	–

SMILES	Potency	activity change, negative = inhibition
C[C@@H]1CC2(CCCC[N+]2(C)C)C[C@H]1C	14.1 µM (active)	–
Cc1ccc(C(C)C)c(OCC(=O)N2CCN(Cc3nc4cc([N+](=O)[O-])ccc4n3C)CC2)c1	–	-11.1% (inactive)
CC[C@H]1CN2CCc3cc(OC)c(OC)cc3C2C[C@@H]1C[C@H]1NCCc2cc(OC)c(OC)cc21 (some centres undefined)	0.0501 µM (active)	–
CN1C[C@H](C(=O)N[C@]2(C)O[C@@]3(O)[C@@H]4CCCN4C(=O)[C@H](Cc4ccccc4)N3C2=O)C[C@@H]2c3cccc4[nH]cc(c34)C[C@H]21	2.24 µM (active)	–
Cc1cc2ccccn2c1C(C[N+](=O)[O-])c1c(F)cccc1Cl (centres undefined)	12.6 µM (active)	–
C=C1C(=O)O[C@@H]2C[C@@H](C)[C@@H]3C=CC(=O)[C@@]3(C)[C@@H](OC(=O)CC(=O)O[C@H]3[C@@H]4C(=C)C(=O)O[C@@H]4C[C@@H](C)[C@@H]4C=CC(=O)[C@]43C)[C@H]12	0.0282 µM (active)	–
C[C@@H]1C[C@@H]2O[C@H]2/C=C\C=C\C(=O)Cc2c(Cl)c(O)cc(O)c2C(=O)O1	7.08 µM (active)	–
COC(=O)c1nc(-c2ccc3c(n2)C(=O)C(N)=C(OC)C3=O)c(N)c(-c2ccc(OC)c(OC)c2O)c1C	0.251 µM (active)	–
CCOc1cc2c(cc1OCC)-n1cccc1C(c1ccccc1F)NC2 (centres undefined)	5.01 µM (active)	–
CCn1c(=O)oc2cc(NC(=O)CCl)ccc21	2 µM (active)	–
CC[C@H]1CN2CCc3cc(OC)c(OC)cc3[C@@H]2C[C@@H]1C[C@H]1NCCc2cc(OC)c(OC)cc21	0.224 µM (active)	–
COc1cccc(-n2c(CN3CCN(C)CC3)nc3ccc([N+](=O)[O-])cc3c2=O)c1	15.8 µM (active)	–
CCOP(=O)(OCC)C(O)c1ccc(OC)cc1OC (centres undefined)	–	9.71% (inactive)
C[n+]1c2cc(N)ccc2cc2ccc(N)cc21	0.562 µM (active)	–
C=C[C@H]1CN2CC[C@H]1C[C@@H]2[C@@H](O)c1ccnc2ccccc12	0.199 µM (active)	–
O=C(CN1CC=C(c2ccccc2)CC1)NC(=O)NCc1ccccc1	–	-23% (inactive)
Cn1c(O)c(C=NC2C(=O)C3(C)CCC2C3(C)C)c(=O)n(C)c1=O (centres undefined)	–	9.58% (inactive)
C=CCn1c(O)c(N=Nc2c(C)n(C)n(-c3ccccc3)c2=O)c(=O)[nH]c1=S	6.31 µM (active)	–
O=C(CCl)Nc1nccs1	6.31 µM (active)	–
C[C@@H]1C[C@@H]([C@H](O)CC2CC(=O)NC(=O)C2)C(=O)[C@@H](C)C1	0.794 µM (active)	–

SMILES	Potency	activity change, negative = inhibition
C/C1=C\[C@@H](C)C/C=C/[C@H]2[C@@H]3O[C@]3(C)[C@@H](C)[C@H]3[C@H](Cc4c[nH]c5ccccc45)NC(=O)[C@]32C(=O)/C=C/C(=O)[C@@H]1O	0.891 µM (active)	–
CC(C)c1oc(=O)cc2c1[C@@H](O)[C@H]1OC(=O)[C@@]3(C)CC[C@@H](O)[C@@]2(C)C13 (some centres undefined)	7.94 µM (active)	–
COc1ccc(Cn2c(N)c(C(=O)NCc3ccco3)c3nc4ccccc4nc32)cc1	3.98 µM (active)	–
CC[n+]1c(-c2ccccc2)c2cc(N)ccc2c2ccc(N)cc21	0.0282 µM (active)	–
CC(C)CCOP(N)(=O)Oc1ccccc1 (centres undefined)	3.98 µM (active)	–
Cc1ccc(-c2nc(NC(=O)c3ccc(S(=O)(=O)N(CCC#N)CCC#N)cc3)sc2-c2ccccc2)cc1	11.2 µM (active)	–
COc1ccc(-c2cc(-c3ccccc3)[n+](C)c(-c3ccccc3)c2)cc1	2 µM (active)	–
C=C1C(O)[C@@H]2O[C@]3(CC[C@H](/C=C/C(C)[C@@H]4CC(C)=CC5(O[C@H](C[C@@](C)(O)C(=O)O)CCC5O)O4)O3)CC[C@H]2O[C@@H]1C(O)CC(C)[C@H]1OC2(CCCCO2)CCC1C (some centres undefined)	0.0631 µM (active)	–
O=C(/C=C/c1cccs1)c1cc(Cl)ccc1OC(=O)N1CCOCC1	11.2 µM (active)	–
COc1cc(C(=O)N/N=C/C23CC[C@@H](O)CC2(O)CC[C@@H]2[C@@H]3CCC3(C)C(C4=CC(=O)OC4)CCC23O)ccc1O (some centres undefined)	–	-32% (inactive)
CCCNS(=O)(=O)c1ccc(OCC(=O)N2CCN(Cc3ccc4c(c3)OCO4)CC2)c(C)c1	11.2 µM (active)	–
CN(C)c1ccc(C(=O)N/N=C/C23CC[C@@H](O)CC2(O)CC[C@@H]2[C@@H]3CCC3(C)C(C4=CC(=O)OC4)CCC23O)cc1 (some centres undefined)	12.6 µM (active)	–
CC12CC[C@H]3[C@@H](CCC4(O)C[C@H](O)CCC34/C=N/NC(=O)c3ccccc3F)C1(O)CCC2C1=CC(=O)OC1 (some centres undefined)	–	-94.9% (inactive)
C=C1C(=O)O[C@@H]2C[C@@H](C)[C@@H]3C=CC(=O)[C@@]3(C)[C@@H](O)[C@H]12	2 µM (active)	–
CCN(CC)Cc1cc(Nc2ccnc3cc(Cl)ccc23)ccc1O	89.1 nM (active) and 22.4 nM (active)	–
Fc1ccc(C[n+]2c(-c3ccccc3)cc(-c3ccccc3)cc2-c2ccccc2)cc1	2 µM (active)	–
COC(=O)C1=C(c2ccccc2OCc2ccccc2)C[C@@H]2CC[C@H]1N2C(=O)NCCOc1ccc(OC)cc1	12.6 µM (active)	–
C[C@H]1C[C@@H](C)C(=O)[C@@H]([C@H](O)CC2CC(=O)NC(=O)C2)C1	0.0316 µM (active)	–
CC1=CC2/C=C(\C)CCC(O)C(O)/C=C/C(=O)C23C(=O)NC(CC(C)C)C3C1C (centres undefined)	12.6 µM (active)	–
